Results taken from PubChem BioAssay AID652054 (National Center for Advancing Translational Sciences (NCATS), 2013).
Among all 360,000 compounds or so, about 9,100 (2.5%) were called active. Roughly 4% stayed inconclusive and do not appear here. Rule as the data show it: active = max response below about -50%; inconclusive = no clear call, values can overlap the other calls; inactive = above that. Only a selection was taken, and actives are over-represented in it overall.

Biological target: D(3) dopamine receptor (Homo sapiens) (UniProt P35462)
Test: qHTS of D3 Dopamine Receptor Antagonist: qHTS
Settings: D3R cells, DiscoveRx beta-arrestin luminescence, antagonist mode; active compounds read low
Outline: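 Cells plated overnight at 1500 cells/well, then exposed to library compounds with dopamine controls for 90 minutes at 37 degrees C. DiscoveRx reagent added for 30–60 minutes at room temperature; luminescence read, quantitative HTS format.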
% is scaled to controls: 0 for no effect and ±100 for the full control effect.

D(3) dopamine receptor (Homo sapiens), sequence (P35462 whole entry, looked up): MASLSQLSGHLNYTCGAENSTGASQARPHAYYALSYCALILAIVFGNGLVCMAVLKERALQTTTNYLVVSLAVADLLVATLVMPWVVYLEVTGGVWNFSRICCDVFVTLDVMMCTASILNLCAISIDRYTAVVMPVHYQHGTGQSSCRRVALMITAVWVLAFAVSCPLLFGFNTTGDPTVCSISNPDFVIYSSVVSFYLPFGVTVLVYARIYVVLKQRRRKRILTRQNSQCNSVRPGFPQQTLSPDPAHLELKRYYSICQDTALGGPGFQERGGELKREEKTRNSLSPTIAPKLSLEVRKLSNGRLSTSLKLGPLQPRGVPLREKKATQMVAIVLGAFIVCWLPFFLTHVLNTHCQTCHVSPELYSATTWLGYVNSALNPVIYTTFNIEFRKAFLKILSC

SMILES	max response, negative = inhibition
CC(=O)Oc1ccc(Cn2c(C)c(C(=O)NCc3ccc(C#N)cc3)sc2=O)cc1	-1.7% (inactive)
Cc1ccc(C(=O)N2CCN(S(=O)(=O)N3CCOCC3)CC2)cc1	-16.1% (inactive)
Cc1cccc(OCC(=O)Nc2ccc(NC(=O)c3ccco3)c(C)c2)c1	-6.83% (inactive)
COC(=O)c1ccc(CN2C(=O)C(Cc3ccccc3)ON=C2c2ncccc2C)o1 (stereo not drawn)	14.2% (inactive)
COc1ccc([C@H]2CC(=O)C=C(c3ccc(CO)cc3)C2)cc1	3.98% (inactive)
Cc1nc(Nc2ccc3c(c2)OCCO3)c2nnn(Cc3ccccc3Cl)c2n1	-26.4% (inactive)
CN1OC[C@@H]2CN(C(=O)C(C)(C)C)[C@H](c3ccc(-n4ccnc4)cc3)C[C@@H]21	22.8% (inactive)
Cc1cc(C(=O)N2CCCC2(C)C(=O)O)c(C)o1 (stereo not drawn)	16.6% (inactive)
COc1cc2ccc(C(C)=O)c(O)c2cc1OC	-9.5% (inactive)
Cc1ccccc1C(OCCN(C)C)C1CCCCC1 (stereo not drawn)	-100% (active)
O=C(CSC1=Nc2ccccc2C2=NC(c3ccccc3)C(=O)N12)NCC1CCCO1 (stereo not drawn)	-66.9% (active)
COC(=O)C[C@@H]1C=C[C@@H](NC(=O)c2cccnc2)[C@@H](CO)O1	-2.19% (inactive)
CC(C)C[C@H]1CNC(=S)N1C[C@H]1CCCN1C[C@H](Cc1ccc(O)cc1)N1C[C@H](Cc2ccc(O)cc2)N(CC2CCCCC2)C1=S	4.99% (inactive)
CCOC(=O)C1(CC2CCCCO2)CCN(Cc2nc(-c3cccs3)oc2C)CC1 (stereo not drawn)	-99% (active)
COc1ccccc1N1CCN(/N=C\C(Br)=C\c2ccccc2)CC1	-13.9% (inactive)
CCOc1ccc(NS(=O)(=O)c2ccc(C(=O)NC3CCN(Cc4ccccc4)CC3)cc2)cc1	-68.8% (active)
CCc1oc(-c2ccc(OC)cc2)c(C(=O)OCCCCCO)c1C(C)OCCO (stereo not drawn)	14.5% (inactive)
COc1cccc(CNC(=O)Cc2csc(Nc3nc(=S)[nH]c4ccccc34)n2)c1	11.5% (inactive)
CC1CCN(c2ccc([N+](=O)[O-])cc2C(N)=O)CC1	10.9% (inactive)
CNc1ccc([N+](=O)[O-])cc1C(=O)O	-6.53% (inactive)
Cc1ccccc1NC(=O)Cc1nc(COC(=O)CNC(=O)c2ccc(Cl)cc2Cl)cs1	-6.28% (inactive)
COc1ccc2[nH]c3c(c2c1)CCN1C(=O)C(CC(=O)NCCCN(C)C)C[C@H](C(=O)N2CCOCC2)[C@@]31CCC1CCCC1 (stereo partly drawn)	37% (inactive)

SMILES	max response, negative = inhibition
CCOC(=O)C1=C(c2ccc(OC)cc2)C(=O)c2ccccc2C1=O	-64% (active)
CC1CN(CCCOc2ccccc2-c2ccccc2)CC(C)O1 (stereo not drawn)	-29.6% (inactive)
CC(=O)NC1C(Oc2ccc(C=O)cc2)OC(COC(C)=O)C(OC(C)=O)C1OC(C)=O (stereo not drawn)	14.4% (inactive)
COc1ccc(S(=O)(=O)NC(=O)C2(C)CCN2C(=O)COc2ccc(Cl)cc2)cc1 (stereo not drawn)	-5.73% (inactive)
CCOC(=O)C(=CNc1cccc(C)n1)C(=O)OCC	-3.11% (inactive)
COc1ccc(NC(=O)CCn2ccnc2)c(OC)c1	-22.6% (inactive)
Cc1ccc(-c2cnc(C(O)c3cccc(C)c3C)[nH]2)cc1 (stereo not drawn)	-20.7% (inactive)
O=C(C(=O)N1CCN(c2ccccc2)CC1)c1ccc2c(c1)OCO2	-3.44% (inactive)
O=C(NCCCN1CCN(c2ccc(F)cc2)CC1)Nc1ccc([N+](=O)[O-])cc1	-118% (active)
CN(C)CCCn1c(=O)n(Cc2ccccc2)c(=O)c2c3c(sc21)CCCCC3	-52.1% (active)
COc1cc(C)c(C)cc1S(=O)(=O)N1CCCc2ccccc21	-64.6% (active)
CCOC(=O)[C@]12CCCC=C1N(CCC1=CCCCC1)C(=O)[C@H](CC(=O)NCCCOC)C2	7.2% (inactive)
COC(=O)[C@]12CCCCC=C1N(CCC1=CCCCC1)C(=O)[C@H](CC(=O)N1CCSCC1)C2	-7.56% (inactive)
O=C(OC1CC2CC1[C@H]1CCCCN1C2=O)N1CCOCC1 (stereo partly drawn)	3.81% (inactive)
CCCCC[C@@H]1C=C(C(=O)OCC)[C@H](c2ccccc2)N1S(=O)(=O)c1ccc(C)cc1	0% (inactive)
N#CCCC(C#N)(c1cccnc1)N1CCOCC1 (stereo not drawn)	-3.79% (inactive)
CN(CC(=O)Nc1ccc(Cl)cc1)CC(=O)Nc1cccc2ccccc12	-3.81% (inactive)
CCOC(=O)[C@]12CCCC=C1N(Cc1ccc3c(c1)OCO3)C(=O)[C@H](CC(=O)N1CCN(C(=O)c3ccco3)CC1)C2	-0.946% (inactive)
COCC(C)NCc1cc(Br)ccc1OC (stereo not drawn)	13.9% (inactive)
COC(=O)CN1C(C)=Nc2ccc(Br)cc2C1c1ccccc1 (stereo not drawn)	-64% (active)
O=C(O)c1ccccc1/C=N/Nc1ccc(S(=O)(=O)Nc2ccc(Cl)cc2)cc1[N+](=O)[O-]	6.67% (inactive)
Cc1ccc(C(=O)C[n+]2cc(-c3ccccc3)n3c2CCCCC3)cc1	-4.64% (inactive)

SMILES	max response, negative = inhibition
O=C(c1ccc(C(F)(F)F)cc1)N1CCC(=O)N([C@H](COCc2ccccc2)Cc2ccccc2)CC1	-26.4% (inactive)
CCOC(=O)c1c(S(=O)(=O)Nc2cccc(Cl)c2)c(C)n(C)c1C	-8.27% (inactive)
O=C(Cc1ccc([N+](=O)[O-])cc1)N/N=C/c1ccco1	3% (inactive)
Cc1ccc(-c2ccc(CN3C(C(C)C)C(=O)N(Cc4cn(CCC5OCCO5)nn4)CCS3(=O)=O)cc2)cc1 (stereo not drawn)	5.58% (inactive)
Cc1cc(N/N=C\c2ccc(Br)cc2)nc(-n2nc(C)cc2C)n1	-54.3% (active)
CC(CC(=O)O)C(=O)c1ccc(Cl)c([N+](=O)[O-])c1 (stereo not drawn)	7.05% (inactive)
CN1CCN(CCCCOc2ccccc2-c2ccccc2)CC1	-71% (active)
Cc1ccc(-c2c(N)nc3ncccn23)cc1	1.01% (inactive)
CCOC(=O)N(C)c1c(CC)nc2c(OCc3ccccc3C(=O)OC)cccn12	-50.7% (active)
Cc1ccc(C(=O)OCC(=O)NC2CCCCCCC2)cc1C	5.37% (inactive)
COc1ccc(CCNC(=O)Nc2ccc3c(c2)c(=O)n(C)n3C)cc1OC	6.66% (inactive)
Cc1ccc(C(C)(C)C)c(OCCCCN2CCCC2)c1	-80.6% (active)
O=C(NCc1ccco1)C1(c2ccc(Cl)cc2)CCCC1	-5.37% (inactive)
CCOC(=O)N1CCN(C(c2ccnc3ccccc23)c2nnnn2-c2c(C)cccc2C)CC1 (stereo not drawn)	-7.2% (inactive)
CC(C=Cc1ccccc1)=NNS(=O)(=O)c1ccc([N+](=O)[O-])cc1	-22% (inactive)
Cc1cc(C)c(S(=O)(=O)NN=C2c3ccccc3[C@H]3Cc4csc[n+]4[C@@H]23)c(C)c1	8.56% (inactive)
COc1ccc(CN2CC(C(=O)NCCN3CCN(c4ccccc4F)CC3)CC2=O)cc1 (stereo not drawn)	-22.6% (inactive)
Cc1cccc(N2CCN(C(=O)c3cc4c(=O)[nH]c5ccccc5c4n3C)CC2)c1C	2.48% (inactive)
CC1(C)Cc2ccccc2-c2nc(CN3CCOCC3)[nH]c(=O)c21	8.19% (inactive)
COC(=O)[C@]12CCCCC=C1N(Cc1ccco1)C(=O)[C@H](CC(=O)NCCCCc1ccccc1)C2	-9.24% (inactive)
CCc1ccccc1OCC(=O)Nc1nnc(C2CC2)s1	-9.37% (inactive)
Cc1ccc(CC2CC(=O)N(c3ccc4c(c3)OCCO4)C2=O)cc1 (stereo not drawn)	23.1% (inactive)

SMILES	max response, negative = inhibition
CNc1cncc(-c2cccc(C(=O)N3CCOCC3)c2)n1	13.3% (inactive)
CCC(C)(C)n1nnnc1C(c1cccs1)N1CCN(Cc2ccccc2)CC1 (stereo not drawn)	-56.8% (active)
CCc1ccccc1NC(=O)[C@@H]1CCC(=O)N1C1OC(=O)c2c1ccc(OC)c2OC (stereo partly drawn)	-18.1% (inactive)
O=C(NN=Cc1ccc2c(c1)CCC2)c1ccccc1O	10.4% (inactive)
COc1ccccc1/C=C/C=N/n1c(-c2ccc(Cl)cc2Cl)n[nH]c1=S	13.4% (inactive)
COc1ccc(Cl)cc1-c1cc(C(=O)Nc2cc(OC)c(OC)c(OC)c2)[nH]n1	106% (inactive)
CC(=O)Nc1c(-c2ccc(C)cc2)nc2ccc(Cl)cn12	-4.26% (inactive)
CN(CC(=O)O)C(=O)c1ccccc1	-19.9% (inactive)
CCOc1cc(/C=N/NC(=O)c2ccncc2)cc(Br)c1O	2.27% (inactive)
COc1cccc(-c2cc(NC(C)=O)c3ncc(-c4cccc(C(C)=O)c4)n3c2)c1	4.06% (inactive)
CC1(C)CC(=O)C=C(NCCCNC2CCCCC2)C1	1.63% (inactive)
Cc1ccc(NC(=S)N(CCCN2CCC(C)CC2)Cc2ccco2)cc1	-63.3% (active)
Cc1ccc(S(=O)(=O)N2CCC(=O)N([C@H](COCc3ccccc3)Cc3ccccc3)CC2)cc1	-4.09% (inactive)
C=CS(=O)c1sc(Cl)c(N2CCOCC2)c1[N+](=O)[O-] (stereo not drawn)	-84.2% (active)
CCCCc1ccc(S(=O)(=O)NC(=O)C2(C)CCN2C(=O)c2ccccc2)cc1 (stereo not drawn)	0.751% (inactive)
C[C@@H]1CN([C@H](C)CO)C(=O)CCCn2nncc2CO[C@@H]1CN(C)S(=O)(=O)c1cccc(C#N)c1	-18.1% (inactive)
Cc1ccc(C(=O)N[C@H](C(=O)N2CCN(c3ncccn3)CC2)C(C)C)cc1	0% (inactive)
COCc1cc(C)nc2sc(C(=O)NC3CCCCC3)c(N)c12	-50.5% (active)
O=C1C2CCCN2C(=O)N1CCCCN1CCN(c2cccc(C(F)(F)F)c2)CC1 (stereo not drawn)	-115% (active)
CN1OC[C@@H]2CN(S(=O)(=O)c3cccc(C(F)(F)F)c3)[C@H](c3ccc(-c4cc5ccccc5o4)cc3)C[C@@H]21	-12% (inactive)
COc1cccc(OCC(=O)NNC(=O)c2cnccn2)c1	-0.611% (inactive)
COc1ccc(S(=O)(=O)N[C@@H]2C=C[C@@H](CC(=O)N3CCc4ccccc4C3)O[C@@H]2CO)cc1	-0.0851% (inactive)
